ChEMBL document CHEMBL1201862, “PubChem BioAssay data set” (2004)
Hit rate of the full screen: of about 400,000 compounds, about 2,100 (0.53%) were called active. Another 14% or so got no clear call; they are omitted. The sample holds actives, similar compounds and a random draw of the others, so the mix is not that of the screen. The rule behind the calls is not given here.

Molecular target: Ataxin-2 (Homo sapiens) (UniProt Q99700)
Experiment: qHTS for Inhibitors of ATXN expression.
Type: functional

Ataxin-2 (Homo sapiens), sequence (Q99700 whole entry): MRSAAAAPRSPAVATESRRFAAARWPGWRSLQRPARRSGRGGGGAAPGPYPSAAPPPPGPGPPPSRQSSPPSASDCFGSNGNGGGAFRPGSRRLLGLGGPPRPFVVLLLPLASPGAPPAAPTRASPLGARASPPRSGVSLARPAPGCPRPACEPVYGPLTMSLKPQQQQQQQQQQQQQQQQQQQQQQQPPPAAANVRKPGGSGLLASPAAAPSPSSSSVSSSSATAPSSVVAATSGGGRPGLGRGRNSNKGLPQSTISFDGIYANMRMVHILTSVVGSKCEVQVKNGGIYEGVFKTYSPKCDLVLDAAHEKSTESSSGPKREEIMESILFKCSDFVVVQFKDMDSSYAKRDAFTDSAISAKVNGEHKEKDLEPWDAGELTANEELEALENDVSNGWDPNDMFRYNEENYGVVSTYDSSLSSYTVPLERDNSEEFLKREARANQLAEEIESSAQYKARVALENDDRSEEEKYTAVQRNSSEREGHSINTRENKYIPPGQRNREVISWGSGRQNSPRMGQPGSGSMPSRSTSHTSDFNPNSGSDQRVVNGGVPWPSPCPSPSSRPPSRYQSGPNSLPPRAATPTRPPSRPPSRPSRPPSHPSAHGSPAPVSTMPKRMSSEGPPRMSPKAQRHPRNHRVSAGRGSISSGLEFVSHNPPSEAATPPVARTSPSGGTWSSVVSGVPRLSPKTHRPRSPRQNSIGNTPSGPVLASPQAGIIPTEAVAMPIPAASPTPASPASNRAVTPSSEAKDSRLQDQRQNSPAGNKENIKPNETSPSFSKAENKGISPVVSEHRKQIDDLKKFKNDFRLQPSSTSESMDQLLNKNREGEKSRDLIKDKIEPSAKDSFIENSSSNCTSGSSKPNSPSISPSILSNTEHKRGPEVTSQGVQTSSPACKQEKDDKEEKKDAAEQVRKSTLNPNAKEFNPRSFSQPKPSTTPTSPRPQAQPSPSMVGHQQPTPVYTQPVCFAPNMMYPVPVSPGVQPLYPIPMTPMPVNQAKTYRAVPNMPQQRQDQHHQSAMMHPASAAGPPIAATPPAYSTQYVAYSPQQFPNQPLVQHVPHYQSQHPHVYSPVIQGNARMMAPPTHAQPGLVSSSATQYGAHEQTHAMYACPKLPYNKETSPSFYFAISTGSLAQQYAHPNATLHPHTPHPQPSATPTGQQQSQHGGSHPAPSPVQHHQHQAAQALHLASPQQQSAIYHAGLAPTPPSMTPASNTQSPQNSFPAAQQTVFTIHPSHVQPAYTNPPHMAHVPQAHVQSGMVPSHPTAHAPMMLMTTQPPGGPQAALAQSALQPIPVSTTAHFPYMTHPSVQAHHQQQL

Compound	Potency
Clc1ccc2c(NCCNC3CCCCC3)ccnc2c1	15.8 µM (active)
COc1cccc(/C=C2\SC(=S)N(CCCC(=O)N3CCCCC3CCO)C2=O)c1 (centres undefined)	39.8 µM (active)
CNS(=O)(=O)c1ccc2c3c(cccc13)C(=O)N2	inactive
O=C(CN1CCN(c2ccccc2)CC1)Nc1scc2c1c(=O)oc1ccccc12	inactive
Cn1c(N)nc2nc(CCc3ccccc3)c(O)nc2c1=O	inactive
Nc1nc(Br)c2ccccc2c1-c1ccccc1	inactive
Cc1ccc(-c2nc3ccccn3c2Nc2ccc3c(c2)OCO3)cc1	35.5 µM (active)
Nc1ccc2c(c1)C/C(=C/c1ccco1)C2=O	inactive
O=c1cc(CN2CCN(S(=O)(=O)c3ccc4c(c3)OCCO4)CC2)c2ccc(O)cc2o1	inactive
COc1cc(/C=N/Nc2ccccn2)cc(OC)c1O	inactive
COc1cccc(C(c2nnnn2C2CCCC2)N2CCN(C/C=C/c3ccccc3)CC2)c1OC (centres undefined)	17.8 µM (active)
CCNc1nc(NCC)n2c(SC(C(=O)Nc3cc(Cl)cc(Cl)c3)c3ccccc3)nnc2n1 (centres undefined)	39.8 µM (active)
Cc1cc(C)c(C(=O)Nc2ccccc2)c(CC(C)(C)C(=O)O)c1	inactive
O=C(O)/C=C/c1cn(Cc2ccccc2)nc1-c1cccs1	inactive
COc1ccc(OC)c(/C=N\NC(=O)c2cc3c(ccc4ccccc43)o2)c1	inactive
COc1cccc(CNC(=O)C2CCN(c3nnc(N4CCCC4=O)s3)CC2)c1	inactive
COc1cc2nc(N(CCCN(C)C)C(=O)c3ccc(C(=O)c4ccccc4)cc3)sc2cc1OC	44.7 µM (active)
CCN(CC)CCCNC(=O)CSc1nc(C)cc(C)n1	inactive
C[n+]1c(-c2ccccc2)cc2c(=Cc3ccccc3)c3ccccc3n21	23.8 µM (active)
C=Cn1cc[n+](CC(=O)c2ccc(Br)cc2)c1	inactive
Clc1ccc(C(c2ccccc2)c2c[nH]c3ccccc23)s1 (centres undefined)	31.6 µM (active)
CC(C)(C)OC(=O)NCCc1nnc(S(=O)(=O)Cc2ccc(Cl)cc2Cl)o1	17.8 µM (active)
CCn1c(O)c(N=NC(S)=NCC2CCCO2)c2ccccc21 (centres undefined)	8.91 µM (active)
Oc1c(Cl)cc(Cl)cc1/C=N/c1ccc(N2CCOCC2)cc1	inactive
COc1cc(/C=C(\CC(=O)O)c2nc3ccccc3s2)cc(OC)c1O	inactive

Compound	Potency
CC(=O)N1CCc2c(sc3nc(SCC(C)C)n(-c4ccc(C)c(Cl)c4)c(=O)c23)C1	25.1 µM (active)
CC(=O)c1cc2ccc(O)cc2oc1=O	inactive
NC(=O)CC(NC(=O)c1ccc(Br)cc1)c1ccc(NCc2ccc(F)cc2)c([N+](=O)[O-])c1 (centres undefined)	39.8 µM (active)
O=[N+]([O-])c1ccc(-c2nc(-c3ccncc3)no2)cc1	inactive
COc1ccc(-c2nc3ccc(Cl)cn3c2Cc2cccc(F)c2)cc1OC	39.8 µM (active)
CC(C)c1ccc2[nH]c(O)c(N=NC(=O)c3cccc(S(=O)(=O)Nc4cccc(Cl)c4)c3)c2c1	1.41 µM (active)
COc1cc2nc(/C=C/c3cc(OC)c(OC)c(OC)c3)sc2cc1SC	inactive
COc1ccc(-c2nnc(-c3ccccc3)o2)cc1OC	inactive
c1ccc(CCNc2ccnc3cc4ccccc4cc23)cc1	inactive
CCOC(=O)N1CCC2(CC1)C(C#N)=C(N)Oc1c2sc2nc(C)cc(C)c12	25.1 µM (active)
Nc1ccc2cc3ccccc3cc2c1	inactive
Cc1ccc(-c2ncns2)cc1	inactive
Cn1c(=O)n(CCOc2ccc([N+](=O)[O-])cc2)c2ccccc21	inactive
COc1ccc(S(=O)(=O)NCCc2cn3nc(C)c(C)nc3n2)cc1	inactive
O=C(N/N=C/c1cn(CCOc2ccccc2)c2ccccc12)c1ccncc1	inactive
Nc1c(C(=O)Nc2ccc(Br)cc2)sc2nc(-c3ccco3)ccc12	inactive
Nc1cccc2c1C(=O)N(c1ccccc1)C2=O	inactive
COCCCn1/c(=N/C(C)=O)c(C#N)cc2c(=O)n3cccc(C)c3nc21	inactive
COc1ccc(NCC(=O)n2c(C)c(C)c3ccccc32)cc1	inactive
COCc1cc(O)nc(SCCS(=O)(=O)c2ccc(Cl)cc2Cl)n1	11.2 µM (active)
Cc1ccc2[nH]c(SCC(=O)Nc3ccc(C(N)=O)cc3)nc2c1	inactive
CN(C)c1ccc(/C=N/CCc2ccc(S(N)(=O)=O)cc2)cc1	inactive
OCCNc1nc(Nc2ccc(Br)cc2)nc2ccccc12	inactive
O=c1c2ccccc2nc(/C=C/c2cc(Br)ccc2O)n1CCCO	inactive
COc1cccc(NC(=O)COC(=O)CCC(=O)c2cccs2)c1	inactive

Compound	Potency
Nc1cccc(N2C(=O)c3cccc4c(N)ccc(c34)C2=O)c1	inactive
Cc1ccc(-c2nc(N)sc2C)cc1	inactive
CN(CCc1ccccc1)C(C(=O)Nc1ccc2c(c1)OCCO2)c1ccnc2ccccc12 (centres undefined)	35.5 µM (active)
Cc1ccc(S(=O)(=O)Nc2nc3n(n2)C(c2ccccc2Cl)C=C(c2ccccc2)N3)cc1 (centres undefined)	inactive
CC(=O)N1CCC(c2c[nH]c3ccccc23)CC1	inactive
Cc1ccc(CN2C(=O)C(=O)c3cc(Br)cc(C)c32)cc1	39.8 µM (active)
CCOc1ccc2nc(NCCN=C(S)NCCCN(C)C)c(C#N)cc2c1	inactive
Nc1c(C(=O)N2CCCC2)sc2nc3c(cc12)CCCCCC3	inactive
O=C(NCc1cccc(C(F)(F)F)c1)c1cccc2c1C(=O)c1ccc(N3CCC(Cc4ccccc4)CC3)cc1S2(=O)=O	inactive
COc1ccc(CCNC(=O)CCCn2c(=O)c3ccccc3n(CC(=O)Nc3ccc(C)cc3Cl)c2=O)cc1OC	20 µM (active)
CCCn1/c(=N\C(=O)c2c(-c3c(F)cccc3Cl)noc2C)c(C(=O)OCC)cc2c(=O)n3ccccc3nc21	inactive
Cc1cccc(NC(=O)c2ccc(N(Cc3ccccc3)S(C)(=O)=O)cc2)c1	25.1 µM (active)
FC(F)(F)c1ccccc1C1=CC(c2ccccc2)n2ncnc2N1 (centres undefined)	inactive
c1cncc(-c2nnc(-c3cccnc3)nn2)c1	35.5 µM (active)
CN(C)c1ccc(/C=N/NC(=O)c2cccc(N3CCCC3=O)c2)cc1	inactive
C[C@H](NC(=O)c1[nH]cnc1C(=O)NCc1ccc(CNC(=O)OC(C)(C)C)cc1)C(=O)OCc1ccccc1	25.1 µM (active)
Cc1ccsc1C(=O)OCC(=O)Nc1cccc(F)c1	inactive
Cc1ccc2c(CN(C)Cc3cccc(Cl)c3)cc(=O)oc2c1C	inactive
O=C(c1cc([N+](=O)[O-])cc([N+](=O)[O-])c1)N1CCN(Cc2ccc3c(c2)OCO3)CC1	inactive
COc1cc(NS(=O)(=O)c2ccc3ccccc3c2)c2ncccc2c1	inactive
CCO/C(O)=C1\C(C)=Nc2sc(C(=O)c3ccc(C)cc3)c(N)c2C1c1ccc(C(=O)OC)cc1 (centres undefined)	inactive
COc1cc([C@@H]2c3cc4c(cc3[C@@H](O)[C@H]3COC(=O)[C@H]23)OCO4)cc(OC)c1O[Si](C)(C)C(C)(C)C	39.8 µM (active)
OC(c1ccccc1)(c1nc(-c2cc(F)cc(F)c2)cs1)C(F)(F)F (centres undefined)	35.5 µM (active)
O=C(O)c1cccc(N2C(=O)c3cccc4c(Cl)ccc(c34)C2=O)c1	inactive
Cc1ccc(NC(=O)c2sc3nc(C)cc(C)c3c2N)cc1	inactive

Compound	Potency
CC(C)=CCc1c2c(c3occ(-c4ccc(O)cc4)c(=O)c3c1O)C=CC(C)(C)O2	25.1 µM (active)
O=S(=O)(O)c1ccc(SCc2ccccc2)nc1	inactive
CC(Oc1ccccc1Cl)C(=O)Nc1ccc(S(=O)(=O)N2CCCC2)cc1 (centres undefined)	35.5 µM (active)
COc1ccc(-c2ccc3c(N)c(C(=O)NC(C)C)sc3n2)cc1OC	inactive
C/C(=N\NC(=O)c1ccc(CN2CCOCC2)cc1)c1ccc([N+](=O)[O-])cc1	inactive
Cn1c(SCc2cc(O)nc(C(C)(C)C)n2)nnc1C(F)(F)F	inactive
COc1cc(/C=C2\C=CC(=O)O2)cc(OC)c1	inactive
Cc1cc2c(cc1C)C(=O)C(=O)N2	inactive
COc1ccc(/C=C2/C(=O)ON=C2C)cc1Br	inactive
CCCc1cc(NC(=O)COC(=O)c2nccnc2N)n(-c2ccccc2)n1	inactive
CN1CCN(C2Cc3ccccc3Sc3cc(C(F)(F)F)ccc32)CC1 (centres undefined)	39.8 µM (active)
CCO/C=C1/C(=O)N(c2ccccc2OC)C(=O)c2ccccc21	inactive
COc1cccc(C(=O)NNS(=O)(=O)c2ccccc2)c1	inactive
Cc1cccc(NC(=O)CN(C)C(=O)Cc2ccc(-c3ccccc3)cc2)c1C	inactive
C/C(=N\NC(=O)C1=NNC(=O)C1C)c1cccs1 (centres undefined)	inactive
Cc1ccc(S(=O)(=O)N2CCOCC2)cc1NC(=O)COC(=O)CNC(=O)c1ccc(C(C)(C)C)cc1	inactive
Nc1c(C(=O)NCc2ccc(Cl)cc2)sc2nc3c(c(C(F)(F)F)c12)CCC3	inactive
Cc1ccc(C2C=C(c3ccc(F)cc3)Nc3nc(CCCO)nn32)cc1 (centres undefined)	inactive
CSc1nnc(N2C(=O)C(O)=C(C(=O)c3ccco3)C2c2ccc(F)cc2)s1 (centres undefined)	inactive
CCn1c(/C=C/c2cc[n+](C)cc2)nc2ccccc21	inactive
COc1ccc(/C=c2\s/c(=C/C(=O)c3ccc(C)cc3)[nH]c2=O)cc1OC	inactive
c1ccc(-c2nc(N3CCCC3)nc3ccccc23)cc1	inactive
ClC1(Cl)CC1CSc1nc2ccccc2[nH]1 (centres undefined)	inactive
CCN1CCN(Cc2ccc(NC(=O)c3ccc(C)c(NC(=O)c4cccc5[nH]ccc45)c3)cc2C(F)(F)F)CC1	35.5 µM (active)
